# About 410 (0.13%) of roughly 310,000 compounds were called active. About 2% were inconclusive and are not listed. The list is a sample of the results. Measured potencies and affinities stand elsewhere. Values without a mark were called inactive. No rule for the calls is given here.
# Test: RSV antiviral activity via CPE protection, HEp-2 cells, primary 10 µM value included (AID 2391)
# Conditions: RSV-induced CPE inhibition, at 10 µM, hits give high values
row,Structure (SMILES),CPE inhibition
1,COc1cc(-c2nc3c(c(C)nn3-c3ccccc3)c3cc(OC)c(OC)cc23)ccc1O,57.5%
2,COc1cc2c(-c3ccccc3O)nc3c(c(C)nn3-c3ccccc3)c2cc1OC,1.81%
3,Cc1ccc(Nc2nc(CSc3nnc(-c4ccncc4)n3C)cs2)cc1,1.07%
4,Cc1cc(C)n2nc(SCc3c(F)cccc3Cl)nc2n1,0.85%
5,CN(CCO)S(=O)(=O)c1ccc2c(c1)C(=NO)c1cc(S(=O)(=O)N(C)CCO)ccc1-2,-0.46%
6,CN(C)S(=O)(=O)c1ccc2c(c1)C(=NO)c1cc(S(=O)(=O)N(C)C)ccc1-2,2.67%
7,CCS(=O)(=O)N1CCN(c2ccccn2)CC1,-0.21%
8,Cn1nnnc1SCC(=O)N(C1CCCCC1)C1CCS(=O)(=O)C1 (configuration not stated),-0.03%
9,CCC(=O)NCCc1nc2cc(NC(=O)Nc3ccccc3)ccc2n1C,1.28%
10,CC(NC(=O)c1ccc(F)cc1Cl)C1CC2CCC1C2 (configuration not stated),1.15%
11,COCc1cc(C)nc(SCC(=O)Nc2cc(C(F)(F)F)ccc2N2CCOCC2)c1C#N,1.23%
12,COCc1cc(C)nc(SCC(=O)Nc2ccc(N3CCOCC3)cc2)c1C#N,1.56%
13,CC(=O)CC(C)(C)n1nnc(-c2ccccc2)n1,1.03%
14,COc1ccc(CNC(=O)N2CCN(c3ccc(F)cc3)CC2)cc1,0.79%
15,Cn1c(SCc2ccccc2)nnc1-c1ccco1,3.37%
16,Nn1c(SCc2cccc3ccccc23)nnc1-c1ccco1,0.35%
17,Cc1ccc(SCCOCCN2CCOCC2)cc1,-1.12%
18,CCc1nc(SCC(=O)N2CC(=O)Nc3ccccc32)c2c(C)c(C)sc2n1,0.22%
19,Cc1sc2nc(C3CC3)nc(SCC(=O)N3CCc4ccccc4C3)c2c1C,1.85%
20,Cc1sc2nc(C3CC3)nc(SCC(=O)N3CCCc4ccccc43)c2c1C,20.9%
21,Cc1sc2nc(C(C)C)nc(SCC(=O)N3c4ccccc4CC3C)c2c1C (configuration not stated),16.1%
22,COc1ccccc1N=Nc1nc(-c2ccccc2)c(-c2ccccc2)[nH]1,12.4%

row,Structure (SMILES),CPE inhibition
1,CC(C)CNC(=O)COC(=O)CNC(=O)c1cc(Cl)cc([N+](=O)[O-])c1,1.69%
2,COC(=O)C1=C(C)N(c2ccccc2)/C(=C/c2ccco2)C1=O,0.77%
3,CCc1ccc(NCCC(=O)c2ccc(Br)cc2)cc1,0.86%
4,CCS(=O)(=O)N1CCCC(C(=O)Oc2ccc(Br)cc2)C1 (configuration not stated),-0.04%
5,O=C(O)c1cccc(NC(=O)c2cn(-c3ccccc3)nc2-c2ccc([N+](=O)[O-])cc2)c1,19%
6,COc1ccc(-c2oc(=O)c3cc(OC)c(OC)cc3c2/C=C/c2ccc(F)cc2)cc1,5.33%
7,COc1cc(OC)cc(-c2oc(=O)c3cc(OC)c(OC)cc3c2/C=C/c2ccc(F)cc2)c1,3.91%
8,Cc1cc(N(C(=O)c2ccco2)C(C(=O)NC2CCCCC2)c2ccccc2)ccc1-n1cnnn1 (configuration not stated),0.41%
9,CCN(CC)c1ccc(NC(=O)C(C)C)cc1,0.56%
10,COc1cccc(N2CCN(S(=O)(=O)c3c(C)[nH]c(C)c3C(=O)N3CCCCC3)CC2)c1,1.56%
11,Cc1[nH]c(C)c(S(=O)(=O)N2CCN(c3cccc(C(F)(F)F)c3)CC2)c1C(=O)N1CCCC1,2.4%
12,Cc1[nH]c(C)c(S(=O)(=O)N2CCN(c3ccccc3)CC2)c1C(=O)N1CCCCC1,0.61%
13,Cc1[nH]c(C)c(S(=O)(=O)N2CCN(c3cccc(Cl)c3)CC2)c1C(=O)N1CCCC1,0.18%
14,Cc1nc(SCC(=O)NCc2ccco2)c2c(=O)n(C)c(=O)n(CC(C)C)c2n1,1.51%
15,O=c1c2c(n3cnnc3n1C1CCCCC1)-c1ccccc1CC21CCCCC1,3.08%
16,O=C(CCn1nnc2ccccc2c1=O)N[C@@H](Cc1ccccc1)C(=O)O,2%
17,COc1ccc(OC)c(CN2CCN(C(=O)c3ccco3)CC2)c1,0.83%
18,CNC(=O)CN1C(=O)NC(Cc2c[nH]c3ccccc23)C1=O (configuration not stated),2.1%
19,CC(C)(C)OC(=O)CN1C(=O)NC(Cc2c[nH]c3ccccc23)C1=O (configuration not stated),-0.27%
20,CC1CN(C(=O)/C=C/c2ccc(SC(F)F)cc2)CC(C)O1 (configuration not stated),1.82%
21,Cc1occc1-c1nnc(SCC(N)=O)n1Cc1ccccc1,1%
22,COC(=O)c1cccnc1NC(=S)NC1CCCCC1,0.64%

row,Structure (SMILES),CPE inhibition
1,CC(C)OC(=O)c1ccc(Cn2nnc3ccccc3c2=O)cc1,12.4%
2,Cc1ccc(O)c(NC(=S)NC(=O)CC(C)C)c1,0.23%
3,Cc1ccc(O)c(NC(=S)NC(=O)c2ccc(-c3ccc(Cl)cc3)o2)c1,-0.16%
4,CC(C)(C)c1ccc(C2C(C(=O)c3ccco3)=C(O)C(=O)N2CC2CCCO2)cc1 (configuration not stated),8.05%
5,O=C(CCCn1c(=O)c2sccc2n(CC(=O)NCc2ccco2)c1=O)NCc1ccco1,-0.82%
6,Cc1cccc2nc(Cn3c(=O)n(CCC(=O)NCc4ccco4)c(=O)c4sccc43)cc(=O)n12,10.2%
7,O=C(CCn1c(=O)c2ccccc2n(Cc2cc(=O)n3ccccc3n2)c1=O)NCc1ccco1,64%
8,Cc1ccccc1Cn1c(=O)n(CCCC(=O)NCc2ccco2)c(=O)c2sccc21,3.02%
9,O=C(C1=C[C@@H](c2coc3ccccc3c2=O)C[C@@H](OCc2ccc(CO)cc2)O1)N1CCN(Cc2ccc3c(c2)OCO3)CC1,4.77%
10,COC(=O)c1cc(S(=O)(=O)NCCc2cccc(C)c2)cn1C,0.96%
11,CC(C)(C)c1csc(NC(=O)Nc2ccccc2)n1,17.7%
12,COc1ccccc1CNC(=O)Cc1csc(NC(=O)Nc2ccccc2OC)n1,7.68%
13,O=C(CCCCCNC(=O)N1CCn2c1nc1ccccc12)N[C@@H](Cc1ccccc1)C(=O)O,0.73%
14,Cc1ccc2c(Cl)cc(Cl)c(OCC(=O)Nc3ccc(C)c(S(=O)(=O)N(C)C)c3)c2n1,1.79%
15,Cc1cccn2c(=O)c(/C=C(\C#N)C(=O)NCc3ccco3)c(N3CCC(C(N)=O)CC3)nc12,2.25%
16,Cc1cccn2c(=O)c(/C=C(\C#N)C(=O)NCc3ccco3)c(N3CCOCC3)nc12,1.08%
17,CNC(=O)/C(C#N)=C/c1c(N2CCN(c3ccccc3)CC2)nc2c(C)cccn2c1=O,14.9%
18,CCN1CCN(c2nc3c(C)cccn3c(=O)c2/C=C(\C#N)C(=O)NC)CC1,2.17%
19,COC(=O)[C@H](CCSC)NC(=O)NCCc1ccccc1F,0.16%
20,CC1CCN(Cc2c(C(=O)N/N=C/c3ccc(OC(C)C)cc3)nnn2-c2nonc2N)CC1,3%
21,COc1ccc(C2C3=C(CC(C)(C)CC3=O)N(C)C3=C2C(=O)CC(C)(C)C3)cc1OC,4.11%
22,COC(=O)C1=C(N)Oc2cc(C)n(CCCn3ccnc3)c(=O)c2C1c1cccc(Cl)c1 (configuration not stated),1.81%

row,Structure (SMILES),CPE inhibition
1,COc1ccc(-c2cc(C(=O)N3CCN(c4ncccn4)CC3)c3ccccc3n2)c(OC)c1,0.07%
2,O=C(N/N=C/c1ccc2c(c1)OCO2)c1cc(-c2ccccc2)nc2ccccc12,1.93%
3,CCOc1ccc(-c2cc(C(=O)N/N=C(\C)c3cccnc3)c3ccccc3n2)c(OCC)c1,0.9%
4,CCOc1ccc(-c2cc(C(=O)O)c3ccccc3n2)cc1,8.94%
5,O=C(N/N=C/c1ccc2c(c1)OCO2)c1cc(-c2ccccc2Cl)nc2ccccc12,4.7%
6,COc1ccc(-c2cc(C(=O)N3CCCCC3)c3ccccc3n2)cc1,0.19%
7,COc1ccc(CN(C)CC(=O)Nc2ccccc2C(F)(F)F)c(OC)c1,0.3%
8,CCOC(=O)C1CCCN(C(=O)c2cccc(S(=O)(=O)N(C)c3ccc(C)cc3)c2)C1 (configuration not stated),0.68%
9,Cc1cccc(/C=N/NC(=O)c2cccc(NC(=O)c3ccccc3)c2)n1,1.75%
10,CC1(C)CC(=O)C=C(NNC(=O)c2ccc(N)cc2)C1,1.88%
11,O=C(CN(C(=O)c1csnn1)c1cccc2c1CCCC2)NCc1ccc(F)cc1,1.67%
12,CCOC(=O)c1c(CN2CCOCC2)oc2ccc(OC(C)=O)cc12,2.6%
13,COc1ccc(OCc2cc(C(=O)N3CCCC(CO)C3)no2)c2ccccc12 (configuration not stated),3.56%
14,CC1CC(C)(C)NC(=S)N1CC(=O)N1CCN(Cc2ccccc2)CC1 (configuration not stated),-0.71%
15,Clc1ccc(OCc2nnc(-c3ccccc3Br)o2)cc1,11.5%
16,COc1ccc(-c2nc(CN3CCC(C(=O)N4CCc5ccccc54)CC3)c(C)o2)cc1OC,0.12%
17,O=C(O)CCC(=O)N1N=C(c2cccs2)CC1c1cn(-c2ccccc2)nc1-c1ccccc1 (configuration not stated),1.96%
18,COc1ccc(-c2nn(-c3ccccc3)cc2C2CC(c3cccs3)=NN2C(=O)CCCC(=O)O)cc1 (configuration not stated),6.41%
19,CCCCCCSc1cccc(-c2nc3ccc(Cl)cn3c2NCc2ccccc2)c1,-1.21%
20,O=C(CCSc1nnc2scc(-c3ccccc3)n12)Nc1nc(-c2ccccc2)ns1,9.19%
21,CCN(c1ccccc1)S(=O)(=O)c1cccc(C(=O)NCC(c2cccs2)N(C)C)c1 (configuration not stated),-0.95%
